Among the data in PubChem BioAssay (EPA / NIEHS) are outcome values, retold here.

Results filed as inconclusive are left out. Activity calls are given as the source filed them. Rule for the calls, unless noted: active = hit-call score of the fitted dose curve at least 0.9, where 1 is the maximum; inactive = score below 0.9.

Assay [1] can be described thus: CCTE_Harrill_HTTr_Viability_MCF7: CCTE's 6-hour Cell Viability Assessment for the High-Throughput Transcriptomics (HTTr) Platform, in MCF-7 cells cultured in DMEM + 10% fetal bovine serum, Harrill Lab (AID 2284010). The method, boiled down:
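Propidium iodide exclusion, imaged by high-content analysis, gauged viability after a six-hour exposure across eight concentrations. Cells were MCF-7 grown in DMEM with 10% fetal bovine serum; fits run in both directions against DMSO.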

Assay [2] in a line: CCTE_Harrill_HTTr_Apoptosis_MCF7: CCTE's 6-hour Apoptosis Assessment for the High-Throughput Transcriptomics (HTTr) Platform, in MCF-7 cells cultured in DMEM + 10% fetal bovine serum, Harrill Lab (AID 2284011). The procedure, abridged:
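MCF-7 cells in DMEM + 10% FBS exposed 6 h to chemicals over an eight-point dilution series. Caspase-3/7 activation imaged by high-content CellEvent Green staining; fitted bidirectionally versus DMSO.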

The nature of assay [3]: CCTE_Harrill_HTTr_CellCount_MCF7: CCTE's Cell Proliferation Assessment for the High-Throughput Transcriptomics (HTTr) Platform, Harrill Lab (AID 2284012; active = hit-call score of the fitted dose curve at least 0.9, where 1 is the maximum;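 note: cells exposed to compound for six hours; intended direction is loss of nuclei count meaning fewer cells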). The method, boiled down: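 Cell count from high-content imaging of Hoechst-labeled nuclei serves as viability/growth readout. Chemicals were applied to MCF-7 cells in eight concentrations for six hours, with fitting in both directions relative to DMSO.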

Turning to `COc1c2occc2c(OC)c2c(=O)cc(C)oc12`, the result in assay [1], in assay [2] and in assay [3] was inactive.
Turning to `CCCCCCCCOC(=O)c1ccccc1C(=O)O`, the outcome in assay [1], in assay [2] and in assay [3] was inactive.
`CC(=CC(C)(C)C)CC(C)(C)C`: the result in assay [1], in assay [2] and in assay [3] was inactive.
With `CC(=O)C(=NNc1ccc(-c2ccc(NN=C(C(C)=O)C(=O)Nc3ccc(C)cc3C)c(Cl)c2)cc1Cl)C(=O)Nc1ccc(C)cc1C`, the outcome in assay [1], in assay [2] and in assay [3] was inactive.
Consider `CCCCCC1=C(C)CCC1=O`, for which the result in assay [1], in assay [2] and in assay [3] was inactive.
On to `CCCCCCCCCCCCCCCC=O`, for which the result in assay [1], in assay [2] and in assay [3] was inactive.
For `CCOC(=O)[C@@H](C)Oc1ccc(Oc2cnc3cc(Cl)ccc3n2)cc1`, the result in assay [1] and in assay [2] was inactive.
Regarding `Nc1nc2nc[nH]c2c(=O)[nH]1`, the outcome in assay [1], in assay [2] and in assay [3] was inactive.
On to `Clc1ccc(-c2nc3sccn3c2/C=N/OCc2ccc(Cl)c(Cl)c2)cc1`, for which the outcome in assay [1] and in assay [2] was inactive.
